# The panel holds about 79,000 compounds, 15% with a hit somewhere; the sample as a whole holds those more often. Unmarked numbers belong to inactive results. Active and inactive are the calls of the source. Cut-off read from the data, not from the text of the source: active = growth inhibition above about 70%; inactive = the rest.
# What was measured:
# [1] = NCI Yeast Anticancer Drug Screen. Data for the rad50 strain (AID 155);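 note: 0% = growth of vehicle-only cultures of the same strain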; details: S. cerevisiae rad50 strain growth inhibition; at 50.0 µM; stronger effect = higher value
# Procedure, shortened: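 Yeast carrying a defined DNA repair defect were exposed to test compounds, and growth was compared with vehicle-treated controls to give percent inhibition.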
# [2] = NCI Yeast Anticancer Drug Screen. Data for the mec2-1 strain (AID 157); details: S. cerevisiae mec2-1 strain, at 50.0 µM, stronger effect = higher value
# Procedure, shortened: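 Strain: mec2-1 (DNA repair/cell cycle alteration). Compound exposure, then growth measured; inhibition expressed relative to vehicle.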
# [3] = NCI Yeast Anticancer Drug Screen. Data for the sgs1 mgt1 strain (AID 161);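 note: 0% = growth of cultures given vehicle only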; details: S. cerevisiae sgs1 mgt1 strain, at 50.0 µM, stronger effect = higher value
# Procedure, shortened: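 Mutant yeast exposed to compound; growth scored against vehicle-only wells.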
# [4] = NCI Yeast Anticancer Drug Screen. Data for the cln2 rad14 strain (AID 165);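 note: 0% = growth equal to vehicle treated cultures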; details: S. cerevisiae cln2 rad14 strain, at 50.0 µM, stronger effect = higher value
# Procedure, shortened: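 Compounds are applied to the cln2 rad14 yeast strain, and growth is then compared with that of vehicle-treated cultures to give inhibition.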
# [5] = NCI Yeast Anticancer Drug Screen. Data for the bub3 strain (AID 167); details: S. cerevisiae bub3 mutant strain, at 50.0 µM, stronger effect = higher value
# Procedure, shortened: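 Compounds were applied to a genetically altered yeast strain carrying a cell-cycle control defect. Growth inhibition was scored against vehicle-treated controls.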
# [6] = NCI Yeast Anticancer Drug Screen. Data for the mlh1 rad18 strain (AID 175); details: S. cerevisiae mlh1 rad18 strain growth inhibition; at 50.0 µM; stronger effect = higher value
# Procedure, shortened: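 Read-out is yeast growth inhibition, calculated against vehicle-only controls. The compound was applied to a strain engineered with DNA damage repair alterations.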
SMILES,growth inhibition [1],growth inhibition [2],growth inhibition [3],growth inhibition [4],growth inhibition [5],growth inhibition [6]
O=S(=O)(CCN1CCCCC1)c1ccc(F)cc1,21.4%,-12.5%,3.05%,-10.8%,2.4%,9.95%
COc1ccc2oc(=O)c(CC=C(C)C)c(O)c2c1C,23.8%,13.9%,-1.65%,-10.9%,-25.2%,-51%
CCOc1c(OC)ccc(/C(C)=N\O)c1OCC,-2.2%,0.65%,4.8%,-1.7%,11.3%,10.1%
Nc1ccc(S(=O)(=O)NC(=O)c2ccccc2)cc1,12.8%,-7%,10.1%,-26.9%,-3%,0.2%
Cn1c(=O)n(C2OC(CO)C(O)C2O)c2ncnc(N)c21 (centres undefined),8.9%,0.55%,-5.8%,-43.1%,-2.9%,4.65%
C=CCn1c(SC)nc2c(c1=O)CCCC2,-34.5%,-13.4%,-5.4%,-14.3%,7.55%,-10.2%
C=C1c2cc3c(cc2CC12Cc1cc4c(cc1C2=O)CCC4)CCC3 (centres undefined),20.2%,22%,11.3%,24.1%,46.8%,16%
Cc1cc(OCCCC(=O)O)ccc1Cl,51.8%,30.7%,54.1%,34.9%,49.1%,52.1%
CSC(=S)/C(=C/Nc1ccccn1)c1ccccc1,39.5%,14.5%,-8.6%,15.2%,37.8%,14.9%
CC(=O)CC(=O)c1cc(C(C)=O)c(O)c(C(C)=O)c1,-11.8%,0.75%,11%,-3.3%,-11.1%,7.8%
COc1ccc2ccccc2c1NC(C)=O,0.2%,5.95%,-0.7%,-21.8%,-1.6%,-10.5%
CCOC(=O)C(C)(C(=O)OCC)n1cnc2c1c(=O)n(C)c(=O)n2C,8.05%,-7.6%,-12.6%,9.8%,10.8%,4.8%
O=C(O)c1cc(C(=O)O)c(-c2ccccc2)c(-c2ccccc2)c1,8.9%,2.25%,-4.05%,0.65%,1.4%,-5.3%
O=C(CCCN1CC=C(n2c(=O)[nH]c3ccccc32)CC1)c1cccs1,50.6%,29.2%,32.4%,19.9%,33.1%,42.8%
Cc1cc(Cc2c(F)c(F)c(Cc3cc(C)no3)c(F)c2F)on1,8.35%,5.6%,8.85%,1.1%,0.4%,18.1%
CC(C)c1cccc(C(C)C)c1NC(=O)C(=O)C(C(=O)c1ccccc1-c1ccccc1)C1OC(=O)c2ccccc21 (centres undefined),8.2%,3.8%,19.6%,-49.2%,-3.05%,8%
O=C(COc1ccccc1Cl)N1N=C(c2ccc(Cl)cc2)CC1(O)c1ccccc1 (centres undefined),-17.9%,-7.2%,-43.2%,-0.85%,-25.8%,-16.9%
CNC(=S)SC1=NS(=O)(=O)c2ccccc2N1,-9.1%,-5.05%,-2.75%,12.4%,-9.75%,23.4%
C=CNC(=O)NC(=O)CSc1nnc(-c2ccccc2NC(=O)C(F)(F)F)c(=O)[nH]1,5.7%,-4.95%,-4%,14.9%,30.9%,5.4%
Cc1ccccc1N=Cc1ccccc1[N+](=O)[O-],17.1%,9.65%,-1.1%,-22.2%,-0.6%,8.1%

SMILES,growth inhibition [1],growth inhibition [2],growth inhibition [3],growth inhibition [4],growth inhibition [5],growth inhibition [6]
Oc1[nH]c2ccccc2c1N=NC1=NCCCCN1,-33.2%,-36.5%,-6.65%,15.7%,-3.35%,-14.7%
c1ccc(CNc2ccccc2)cc1,3.6%,-29.5%,-24.4%,12.1%,-18.9%,-2.1%
COC(=O)N/N=C/c1ccccc1Cl,4.55%,-31%,-18.6%,-64.8%,-12.5%,-12.2%
COC(=O)COc1ccc(Cl)cc1C(=O)O,23.5%,6.1%,9.8%,-11.8%,27.5%,17.1%
CC(=O)OC1CC23CCC(=O)C2(CC3)C1 (centres undefined),19.9%,-5.8%,1.85%,-30.1%,8.3%,-11%
O=C1CCC(=O)N2CCCCN12,-4.7%,-12.4%,11%,18.6%,22.5%,13.1%
Cc1nc2ccccc2nc1C,-15.2%,-1.8%,-8.85%,1.2%,-2.35%,4.85%
COC(=O)CC(C(C(=O)OC)C(=O)OC)N1C(=O)OC(c2ccccc2)C1c1ccccc1 (centres undefined),7.75%,-10.5%,-2.95%,9.4%,-18%,3.4%
CCOC(=O)CC(C)C1(C=O)CCCCC1=O (centres undefined),-3.2%,-30.3%,-11.7%,7.25%,-19.5%,-17.4%
O=C1[C@@H]2[C@@H](c3ccccc3)[C@]2(Cl)C(=O)[C@H]2[C@H](c3ccccc3)[C@@]12Cl,6.9%,4.15%,1.1%,8.75%,3.8%,32.8%
c1ccc(COCCc2ccccn2)cc1,-5.3%,-19.9%,-3.85%,-26.1%,-22.2%,-20.4%
OCCCNCc1ccccc1,-36.8%,-23.4%,-20.1%,-32.4%,-32.9%,-21.1%
Nn1c(=O)[nH]c2ncn(Cc3ccccc3)c2c1=O,4.3%,-21.9%,9.2%,16.9%,-3%,3.35%
CC(=O)COc1ccccc1-c1ccccc1,5.4%,8.55%,4.9%,-34.8%,8.6%,-14.7%
O=C1Nc2ncnc(Cl)c2Cc2ccccc21,-2.6%,-6.9%,-0.75%,-12.9%,-6.15%,-12.1%
CC(=O)Nc1ccc[n+](CC(=O)c2ccc(F)cc2)c1,-8.95%,0.85%,4.35%,-42.6%,-5.45%,8.65%
OCCCCCCN=Cc1ccccc1O.OCCCCCCN=Cc1ccccc1O.[Cu],47.9%,-1.2%,72.2% (active),-48.2%,4.25%,14.8%
O=C1C=C(Sc2ccccc2)c2nccc3c2c1nc1ccccc13,34.9%,7.6%,20.4%,6.55%,20.1%,30%
COC(=O)C(C(Br)C(=O)c1ccccc1)C(c1ccccc1)[N+](=O)[O-] (centres undefined),68.7%,85.3% (active),54.1%,2.3%,85.9% (active),94.5% (active)
